Compound activity: PubChem BioAssay, The Scripps Research Institute Molecular Screening Center
GPR151 activ: activators of human GPR151. PathHunter beta-arrestin GPR151 cells, luminescence. 650,000 tested, 1% active. activation, % at 11.2 µM. Q8TDV0; in the data active means activation above about 4.9%
Target sequence (Q8TDV0 whole entry, looked up): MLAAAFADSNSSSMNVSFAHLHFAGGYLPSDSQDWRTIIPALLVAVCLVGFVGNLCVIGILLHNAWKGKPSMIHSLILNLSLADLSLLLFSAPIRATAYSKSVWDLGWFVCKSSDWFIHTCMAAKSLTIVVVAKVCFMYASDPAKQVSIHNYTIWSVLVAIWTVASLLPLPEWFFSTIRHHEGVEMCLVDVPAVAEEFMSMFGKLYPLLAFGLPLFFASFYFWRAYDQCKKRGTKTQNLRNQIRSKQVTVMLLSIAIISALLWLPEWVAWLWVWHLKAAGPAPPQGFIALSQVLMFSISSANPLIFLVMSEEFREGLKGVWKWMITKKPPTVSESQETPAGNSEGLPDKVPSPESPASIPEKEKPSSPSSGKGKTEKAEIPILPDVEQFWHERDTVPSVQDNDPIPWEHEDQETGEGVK
MITF primary: human MITF inhibition, primary screen | O75030 | AlphaScreen MITF homodimerization, bead proximity signal | inhibition, % at 2.6 µM | 650,000 tested, 0.91% active; in the data active means inhibition above about 50%
TEAD-YAP inh: TEAD-YAP interaction inhibition; inhibition, % at 9.12 µM; HEK-TIYL cells, TEAD-Gal4/YAP UAS-luciferase luminescence; 640,000 tested, 1.4% active; in the data active means inhibition above about 32%
FBW7 act: human FBW7 E3 ligase activation, primary screen. AID 1259310. normalized activity (activation), % at 26.1 µM. 650,000 tested, 0.13% active. AlphaScreen FBW7–phospho-cyclin E peptide binding, activator screen; in the data active means normalized activity above about 1.9%;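 further: purified mutant Fbw7 with reduced substrate affinity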
Each line names hits and unclear results; the compound was inactive in the other large screens; ! = not confirmed by another sample. The list is not random: actives were taken first. Their share in the collection is about 3.4%.

O=C(c1cccc(Cl)c1)N1CCN(Cc2c[nH]c3ccccc23)CC1	none
O=c1nc(N/N=C/c2ccc(O)cc2)cn[nH]1	none
CN1CCNC(=O)C1CC(=O)N1CCCC(c2nc3ccccc3c(=O)[nH]2)C1 (configuration not stated)	none
O=C(Nc1nonc1-c1ccccc1)c1ccccc1I	none
CC(C)[C@@H](CO)Nc1ccc2ncc(-c3cccc(F)c3)n2n1	none
Cc1cc(Nc2ccc(Br)cc2)nc(-n2nc(C)cc2C)n1	TEAD-YAP inh 64.1
N#C/C(=C\c1cccc([N+](=O)[O-])c1)c1nc2ncc(Br)cc2[nH]1	none
O=C(c1ccc(Sc2ccccc2Cl)c([N+](=O)[O-])c1)N1CCCCC1	none
CCCCOC(=O)c1cccc(NC(=O)COc2ccc(Cl)cc2Cl)c1	TEAD-YAP inh 57.4
COc1cc(Nc2nc3ccc(C(=O)NCc4cccnc4)cc3s2)cc(OC)c1OC	TEAD-YAP inh 42
Cc1nnc(Nc2cc(Cl)ccc2Cl)[nH]c1=O	none
CCOc1ccccc1N=CC1=C(O)CC(c2ccccc2)CC1=O (configuration not stated)	FBW7 act 2.0!
CCOC(=O)c1ccc(-n2c(C)cc(/C=N/Nc3ccccn3)c2C)cc1	none
Cc1ccc(-c2c[n+]3ccccc3n2-c2ccccc2)cc1	TEAD-YAP inh 80
COC(=O)c1ccc(NC(=O)c2cc(OC(C)=O)cc(OC(C)=O)c2)cc1	TEAD-YAP inh 45
c1ccc(Nc2nc(NC3CC3)c3ncn(-c4ccsc4)c3n2)cc1	TEAD-YAP inh 49
Oc1ccc(-c2cnn3c(N4CCOCC4)ccnc23)cc1	TEAD-YAP inh 98
COc1ccc(Cl)cc1N/C=C1/CCCCC1=O	none
CC(C)N(CCNC(=O)c1cnc(NCCN2CCOCC2)s1)C(C)C	none
CN(CC(=O)Nc1cccc(F)c1)CC(=O)Nc1ccccc1-c1ccccc1	none
Cc1ccc(C(=O)Nc2sc3c(c2C(=O)O)CCCC3)o1	TEAD-YAP inh 39.6
CC(=O)N(C)C1=C(N2CCCC2)C(=O)c2ccccc2C1=O	TEAD-YAP inh 94.0
CCOc1ccc(S(=O)(=O)NCC2CCCN2CC)c2cccnc12 (configuration not stated)	none
Clc1cccc(-n2ncc3c(N4CCOCC4)ncnc32)c1	TEAD-YAP inh 71
CCC(C)NC(=O)CN(c1ccc(OC)cc1)S(=O)(=O)c1ccc(C)c([N+](=O)[O-])c1 (configuration not stated)	none
COc1ccc(Nc2nc(NCc3ccco3)c3ccccc3n2)cc1	TEAD-YAP inh 50
CCCNC(=O)C(=O)NCc1ccc(C)cc1	none
COc1ccc(C2NC(=O)c3[nH]nc(-c4ccc(C)cc4)c32)c(OC)c1 (configuration not stated)	TEAD-YAP inh 44.3
S=C(NNc1nc(N2CCCC2)nc(N2CCCC2)n1)NC1CCCCC1	TEAD-YAP inh 39
O=C(CSc1nnc2ccccn12)NC(c1ccccc1)c1ccccc1	none
O=c1c(Cl)c(Cl)cnn1Cc1ccccc1Cl	TEAD-YAP inh 33
Cc1nc(NCC2COc3ccccc3O2)c2c(C)c(C)sc2n1 (configuration not stated)	TEAD-YAP inh 47
CCCCC(CC)C(=O)Nc1ncc([N+](=O)[O-])s1 (configuration not stated)	TEAD-YAP inh 43.8
COC(=O)C1=C(C)Nc2nnnn2C1c1cc(OC)c(OC)c(OC)c1 (configuration not stated)	TEAD-YAP inh 51
CCN1CCN(c2c(Cl)cccc2NC(=O)c2ccc(Cl)s2)CC1	none
CC(C)C(NC(=O)OC(C)(C)C)C(=O)N1CCCC1C(N)=O (configuration not stated)	FBW7 act 2.0
CC(C)(C)c1ccc(-c2nc3ccccc3c(=O)[nH]2)cc1	TEAD-YAP inh 83
CC(=O)N1CCN(Cc2ccc(Cl)cc2Cl)CC1	none
O=C(NCC1CCCO1)C1CCC(Cn2c(SCC(=O)N3CCN(c4ccccc4)CC3)nc3ccccc3c2=O)CC1 (configuration not stated)	none
COc1ccc(C(=O)N/C(=C\c2ccc3c(c2)OCO3)C(=O)OC(C)C)cc1	none
Cc1ccc(C2=N/C(=C/c3ccccc3C(F)(F)F)C(=O)O2)cc1[N+](=O)[O-]	none
Cc1ccccc1SCC(=O)NNC(=O)Cn1c(C(F)(F)F)nc2ccccc21	none
CCN(CC)C(=O)c1ccc2nc(NC(=O)c3cccs3)sc2c1	TEAD-YAP inh 87.6
Cc1nc2c(C(=O)O)c[nH]n2c(=O)c1Cc1ccc(Cl)cc1	none
O=C(CCSc1ccccc1)Nc1ccc2c(c1)CN(C(=O)c1cccs1)CC2	none
COc1ccc2cc(-c3nc4ccccc4[nH]3)c(=Nc3cccc(C(F)(F)F)c3)oc2c1	TEAD-YAP inh 72
